# Experimental data as given in article PMC7862700, “An all-to-all approach to the identification of sequence-specific readers for epigenetic DNA modifications on cytosine”.
# Columns and labels:
# Assay in all cases: DAPPL (digital affinity profiling via proximity ligation, sequencing); 10 mM Tris-HCl pH 7.5, 50 mM NaCl, 1 mM DTT, 4% glycerol, room temperature, 30 min; GST-TFs on glutathione beads, 16-mer random dsDNA library, 0.1% formaldehyde crosslink after washing; high values mean tight binding
# FLI1 = biological target: T1, FLI1 (Homo sapiens, UniProt Q01543 1-452); conditions: protein: recombinant; tags: N-terminal GST; dsDNA, one strand shown
# T1 sequence: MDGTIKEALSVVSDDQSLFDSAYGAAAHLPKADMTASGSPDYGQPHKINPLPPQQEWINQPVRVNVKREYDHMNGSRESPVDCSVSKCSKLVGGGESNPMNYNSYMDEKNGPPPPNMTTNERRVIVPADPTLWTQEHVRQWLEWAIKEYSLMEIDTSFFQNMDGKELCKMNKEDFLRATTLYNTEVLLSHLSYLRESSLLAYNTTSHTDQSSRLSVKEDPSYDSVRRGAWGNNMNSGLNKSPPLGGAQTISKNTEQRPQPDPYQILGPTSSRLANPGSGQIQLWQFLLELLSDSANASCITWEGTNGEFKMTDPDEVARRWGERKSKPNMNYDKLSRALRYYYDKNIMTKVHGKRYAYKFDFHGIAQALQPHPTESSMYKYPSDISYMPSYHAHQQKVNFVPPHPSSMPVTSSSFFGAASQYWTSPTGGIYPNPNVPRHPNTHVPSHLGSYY
# Summary of the method: (§1)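 Yeast served to express human transcription factors as GST fusions, which were then captured on glutathione beads and labelled with DNA barcodes. Pooled with a tag-only sample, they were incubated with 200 nmole of a 16-mer random double-stranded DNA library for 30 min at room temperature in Tris/NaCl/DTT/glycerol buffer, washed, crosslinked with 0.1% formaldehyde, ligated by proximity, amplified by PCR and sequenced. Dividing each hexamer's read frequency for a factor by its frequency for the tag-only sample gives the binding signal.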
# ELK1 = biological target: T2, ELK1 (Homo sapiens, UniProt P19419 1-428); conditions: protein: recombinant; tags: N-terminal GST; dsDNA, one strand shown
# T2 sequence: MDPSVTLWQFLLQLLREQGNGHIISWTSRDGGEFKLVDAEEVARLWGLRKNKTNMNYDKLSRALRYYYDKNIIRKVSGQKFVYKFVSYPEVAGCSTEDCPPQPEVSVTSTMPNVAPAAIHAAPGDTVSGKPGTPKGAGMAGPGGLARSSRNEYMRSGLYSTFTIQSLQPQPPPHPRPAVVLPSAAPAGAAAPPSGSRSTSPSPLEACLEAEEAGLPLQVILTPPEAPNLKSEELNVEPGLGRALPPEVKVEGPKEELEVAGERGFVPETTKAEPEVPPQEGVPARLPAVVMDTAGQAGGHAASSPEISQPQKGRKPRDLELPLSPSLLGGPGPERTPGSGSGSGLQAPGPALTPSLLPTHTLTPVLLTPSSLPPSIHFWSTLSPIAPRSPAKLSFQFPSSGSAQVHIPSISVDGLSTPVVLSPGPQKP
# Summary of the method: as §1
# GABPA = biological target: T3, GABPA (Homo sapiens, UniProt Q06546 1-454); conditions: protein: recombinant; tags: N-terminal GST; dsDNA, one strand shown
# T3 sequence: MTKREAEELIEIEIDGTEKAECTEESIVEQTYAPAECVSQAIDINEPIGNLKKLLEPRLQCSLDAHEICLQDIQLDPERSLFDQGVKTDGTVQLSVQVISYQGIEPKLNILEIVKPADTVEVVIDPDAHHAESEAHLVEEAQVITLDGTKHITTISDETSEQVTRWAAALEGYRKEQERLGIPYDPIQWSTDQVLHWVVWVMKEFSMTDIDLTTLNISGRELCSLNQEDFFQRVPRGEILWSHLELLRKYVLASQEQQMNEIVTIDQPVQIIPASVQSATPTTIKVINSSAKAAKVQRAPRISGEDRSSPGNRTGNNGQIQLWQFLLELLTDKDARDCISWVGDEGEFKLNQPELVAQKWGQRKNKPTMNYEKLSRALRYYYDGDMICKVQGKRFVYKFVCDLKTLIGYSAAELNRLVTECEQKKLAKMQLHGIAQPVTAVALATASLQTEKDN
# Summary of the method: as §1
# ERG = biological target: T4, ERG (Homo sapiens, UniProt P11308 1-479); conditions: protein: recombinant; tags: N-terminal GST; dsDNA, one strand shown
# T4 sequence: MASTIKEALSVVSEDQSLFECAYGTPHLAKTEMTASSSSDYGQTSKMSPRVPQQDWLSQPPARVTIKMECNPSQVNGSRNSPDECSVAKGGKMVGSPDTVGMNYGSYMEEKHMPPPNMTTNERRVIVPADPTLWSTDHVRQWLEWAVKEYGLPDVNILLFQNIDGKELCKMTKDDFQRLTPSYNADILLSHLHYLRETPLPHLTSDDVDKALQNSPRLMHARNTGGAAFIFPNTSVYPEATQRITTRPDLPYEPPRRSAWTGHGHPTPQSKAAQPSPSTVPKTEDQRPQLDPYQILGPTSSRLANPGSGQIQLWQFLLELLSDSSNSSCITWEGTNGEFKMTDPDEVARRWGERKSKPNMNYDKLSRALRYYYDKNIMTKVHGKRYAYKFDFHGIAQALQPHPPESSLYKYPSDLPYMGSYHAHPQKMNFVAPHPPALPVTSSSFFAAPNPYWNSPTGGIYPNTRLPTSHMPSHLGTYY
# Summary of the method: as §1
# ELF1 = ELF1 (Homo sapiens, UniProt P32519 1-619); conditions: protein: recombinant; tags: N-terminal GST; dsDNA, one strand shown
# Summary of the method: as §1
# EHF = biological target: T5, EHF (Homo sapiens, UniProt Q9NZC4 1-300); conditions: protein: recombinant; tags: N-terminal GST; dsDNA, one strand shown
# T5 sequence: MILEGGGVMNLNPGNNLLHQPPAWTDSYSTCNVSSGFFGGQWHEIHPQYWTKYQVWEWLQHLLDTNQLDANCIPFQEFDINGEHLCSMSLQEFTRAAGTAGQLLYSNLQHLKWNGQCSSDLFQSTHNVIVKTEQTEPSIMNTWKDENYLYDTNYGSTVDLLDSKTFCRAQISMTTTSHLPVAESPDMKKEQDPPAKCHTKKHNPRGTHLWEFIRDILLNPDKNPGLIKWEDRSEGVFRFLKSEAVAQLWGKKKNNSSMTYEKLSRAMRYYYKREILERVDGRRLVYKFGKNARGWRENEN
# Summary of the method: as §1
# SPI1 = SPI1 (Homo sapiens, UniProt P17947 1-270); conditions: protein: recombinant; tags: N-terminal GST; dsDNA, one strand shown
# Summary of the method: as §1
# SPIB = SPIB (Homo sapiens, UniProt Q01892 1-262); conditions: protein: recombinant; tags: N-terminal GST; dsDNA, one strand shown
# Summary of the method: as §1
# ELK3 = biological target: T6, ELK3 (Homo sapiens, UniProt P41970 1-407); conditions: protein: recombinant; tags: N-terminal GST; dsDNA, one strand shown
# T6 sequence: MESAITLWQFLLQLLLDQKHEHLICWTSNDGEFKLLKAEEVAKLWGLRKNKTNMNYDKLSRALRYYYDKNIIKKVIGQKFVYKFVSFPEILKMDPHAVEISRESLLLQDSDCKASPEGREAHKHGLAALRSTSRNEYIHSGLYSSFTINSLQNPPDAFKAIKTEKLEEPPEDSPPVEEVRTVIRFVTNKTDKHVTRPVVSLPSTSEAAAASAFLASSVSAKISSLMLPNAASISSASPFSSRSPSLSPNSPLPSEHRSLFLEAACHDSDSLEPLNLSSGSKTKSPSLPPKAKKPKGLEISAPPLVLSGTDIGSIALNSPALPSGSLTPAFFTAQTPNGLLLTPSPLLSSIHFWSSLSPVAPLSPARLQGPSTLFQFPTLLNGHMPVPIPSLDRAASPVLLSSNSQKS
# Summary of the method: as §1
# FEV = biological target: T7, FEV (Homo sapiens, UniProt Q99581 1-238); conditions: protein: recombinant; tags: N-terminal GST; dsDNA, one strand shown
# T7 sequence: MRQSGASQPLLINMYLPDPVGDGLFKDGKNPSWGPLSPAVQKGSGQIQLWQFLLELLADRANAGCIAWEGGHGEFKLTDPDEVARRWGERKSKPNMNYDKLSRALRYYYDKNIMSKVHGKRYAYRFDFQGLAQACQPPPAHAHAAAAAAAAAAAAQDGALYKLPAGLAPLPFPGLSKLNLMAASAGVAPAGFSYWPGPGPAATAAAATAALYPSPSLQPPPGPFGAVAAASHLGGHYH
# Summary of the method: as §1
# ETV5 = ETV5 (Homo sapiens, UniProt P41161 1-510); conditions: protein: recombinant; tags: N-terminal GST; dsDNA, one strand shown
# Summary of the method: as §1
# HSF1 = HSF1 (Homo sapiens, UniProt Q00613 1-529); conditions: protein: recombinant; tags: N-terminal GST; chain copies: 3; dsDNA, one strand shown
# Summary of the method: as §1
# SPIC = biological target: T8, SPIC (Homo sapiens, UniProt Q8N5J4 1-248); conditions: protein: recombinant; tags: N-terminal GST; dsDNA, one strand shown
# T8 sequence: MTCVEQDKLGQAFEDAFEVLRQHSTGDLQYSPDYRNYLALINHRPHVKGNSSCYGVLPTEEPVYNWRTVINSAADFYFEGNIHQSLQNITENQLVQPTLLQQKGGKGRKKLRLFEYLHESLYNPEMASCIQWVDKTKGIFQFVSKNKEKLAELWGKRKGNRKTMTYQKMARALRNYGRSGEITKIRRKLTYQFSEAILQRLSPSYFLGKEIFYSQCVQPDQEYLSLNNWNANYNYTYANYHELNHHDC
# Summary of the method: as §1
# ELF4 = ELF4 (Homo sapiens, UniProt Q99607 1-663); conditions: protein: recombinant; tags: N-terminal GST; dsDNA, one strand shown
# Summary of the method: as §1
# ELK4 = biological target: T9, ELK4 (Homo sapiens, UniProt P28324-2 1-405); conditions: protein: recombinant; tags: N-terminal GST; dsDNA, one strand shown
# T9 sequence: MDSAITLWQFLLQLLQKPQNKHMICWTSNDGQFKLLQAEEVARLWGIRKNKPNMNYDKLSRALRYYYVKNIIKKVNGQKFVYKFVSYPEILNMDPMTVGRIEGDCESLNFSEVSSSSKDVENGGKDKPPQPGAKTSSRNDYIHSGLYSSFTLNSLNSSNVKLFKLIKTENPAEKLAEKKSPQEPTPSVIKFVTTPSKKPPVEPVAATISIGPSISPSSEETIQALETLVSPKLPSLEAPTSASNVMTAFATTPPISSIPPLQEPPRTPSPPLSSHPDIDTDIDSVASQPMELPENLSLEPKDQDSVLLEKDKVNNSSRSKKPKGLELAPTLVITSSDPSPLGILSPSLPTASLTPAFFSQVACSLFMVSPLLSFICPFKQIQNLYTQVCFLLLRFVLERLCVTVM
# Summary of the method: as §1
# ETV2 = biological target: T10, ETV2 (Homo sapiens, UniProt O00321 1-342); conditions: protein: recombinant; tags: N-terminal GST; dsDNA, one strand shown
# T10 sequence: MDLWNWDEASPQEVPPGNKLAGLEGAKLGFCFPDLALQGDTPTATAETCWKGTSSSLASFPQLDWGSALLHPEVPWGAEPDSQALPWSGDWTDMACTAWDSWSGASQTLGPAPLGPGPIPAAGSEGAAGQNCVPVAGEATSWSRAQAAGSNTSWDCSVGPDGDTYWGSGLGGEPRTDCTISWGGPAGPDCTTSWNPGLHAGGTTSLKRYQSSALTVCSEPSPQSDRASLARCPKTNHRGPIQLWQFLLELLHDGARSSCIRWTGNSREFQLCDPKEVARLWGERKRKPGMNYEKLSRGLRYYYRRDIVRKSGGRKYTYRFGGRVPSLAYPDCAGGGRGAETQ
# Summary of the method: as §1
# ELF3 = biological target: T11, ELF3 (Homo sapiens, UniProt P78545 1-371); conditions: protein: recombinant; tags: N-terminal GST; dsDNA, one strand shown
# T11 sequence: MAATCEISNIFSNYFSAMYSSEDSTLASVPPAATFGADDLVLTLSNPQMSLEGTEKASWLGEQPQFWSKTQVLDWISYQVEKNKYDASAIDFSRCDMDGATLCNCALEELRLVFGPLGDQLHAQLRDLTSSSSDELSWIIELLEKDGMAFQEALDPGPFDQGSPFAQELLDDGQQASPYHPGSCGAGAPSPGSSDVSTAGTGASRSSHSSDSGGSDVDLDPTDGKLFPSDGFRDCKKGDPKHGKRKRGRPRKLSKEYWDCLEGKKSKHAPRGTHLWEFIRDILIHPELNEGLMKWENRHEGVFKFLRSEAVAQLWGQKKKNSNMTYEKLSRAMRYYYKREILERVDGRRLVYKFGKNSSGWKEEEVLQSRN
# Summary of the method: as §1
# CRX = CRX (Homo sapiens, UniProt O43186 1-299); conditions: protein: recombinant; tags: N-terminal GST; dsDNA, one strand shown
# Summary of the method: as §1
# ETV1 = ETV1 (Homo sapiens, UniProt P50549 1-477); conditions: protein: recombinant; tags: N-terminal GST; dsDNA, one strand shown
# Summary of the method: as §1
# Sequence of HSF1 (Q00613 whole entry): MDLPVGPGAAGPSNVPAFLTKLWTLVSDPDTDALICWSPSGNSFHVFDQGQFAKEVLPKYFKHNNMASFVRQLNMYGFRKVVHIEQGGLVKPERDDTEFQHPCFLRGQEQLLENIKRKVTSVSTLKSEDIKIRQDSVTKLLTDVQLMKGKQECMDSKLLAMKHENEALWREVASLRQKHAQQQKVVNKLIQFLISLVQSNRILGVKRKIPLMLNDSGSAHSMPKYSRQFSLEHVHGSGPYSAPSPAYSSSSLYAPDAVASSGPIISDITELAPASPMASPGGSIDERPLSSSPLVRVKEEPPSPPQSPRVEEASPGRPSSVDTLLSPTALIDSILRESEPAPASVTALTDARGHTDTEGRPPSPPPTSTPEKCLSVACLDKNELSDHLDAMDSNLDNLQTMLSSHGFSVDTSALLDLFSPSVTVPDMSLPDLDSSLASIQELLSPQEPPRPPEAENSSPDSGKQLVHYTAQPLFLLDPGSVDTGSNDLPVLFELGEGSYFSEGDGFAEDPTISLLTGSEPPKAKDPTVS
# Sequence of ETV1 (P50549 whole entry): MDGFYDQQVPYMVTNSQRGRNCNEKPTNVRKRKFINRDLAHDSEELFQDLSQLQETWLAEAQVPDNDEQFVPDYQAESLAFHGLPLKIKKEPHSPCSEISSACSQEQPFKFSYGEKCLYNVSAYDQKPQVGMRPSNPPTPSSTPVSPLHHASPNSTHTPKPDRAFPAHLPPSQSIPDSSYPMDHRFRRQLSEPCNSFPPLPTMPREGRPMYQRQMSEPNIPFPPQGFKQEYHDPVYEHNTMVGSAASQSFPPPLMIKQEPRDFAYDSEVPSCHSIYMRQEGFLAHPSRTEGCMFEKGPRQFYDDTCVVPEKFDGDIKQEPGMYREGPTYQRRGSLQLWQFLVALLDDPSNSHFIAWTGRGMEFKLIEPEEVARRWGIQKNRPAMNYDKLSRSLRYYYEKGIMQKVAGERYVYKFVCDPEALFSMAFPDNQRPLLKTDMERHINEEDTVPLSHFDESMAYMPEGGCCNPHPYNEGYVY
# Sequence of ETV5 (P41161 whole entry): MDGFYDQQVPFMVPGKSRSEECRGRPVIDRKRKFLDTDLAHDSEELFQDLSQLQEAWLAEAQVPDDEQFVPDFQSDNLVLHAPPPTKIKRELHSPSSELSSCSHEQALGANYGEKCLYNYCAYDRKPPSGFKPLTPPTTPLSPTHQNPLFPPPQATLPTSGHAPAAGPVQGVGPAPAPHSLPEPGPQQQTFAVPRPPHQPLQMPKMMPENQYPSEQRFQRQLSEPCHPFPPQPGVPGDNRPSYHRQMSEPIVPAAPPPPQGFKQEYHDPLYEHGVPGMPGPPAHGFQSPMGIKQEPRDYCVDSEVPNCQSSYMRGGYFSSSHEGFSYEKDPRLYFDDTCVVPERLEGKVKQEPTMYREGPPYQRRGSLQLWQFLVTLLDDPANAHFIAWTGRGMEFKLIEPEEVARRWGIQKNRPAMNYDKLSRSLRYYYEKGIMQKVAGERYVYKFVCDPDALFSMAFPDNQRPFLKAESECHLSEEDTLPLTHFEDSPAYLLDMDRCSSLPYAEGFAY
# Sequence of SPIB (Q01892 whole entry): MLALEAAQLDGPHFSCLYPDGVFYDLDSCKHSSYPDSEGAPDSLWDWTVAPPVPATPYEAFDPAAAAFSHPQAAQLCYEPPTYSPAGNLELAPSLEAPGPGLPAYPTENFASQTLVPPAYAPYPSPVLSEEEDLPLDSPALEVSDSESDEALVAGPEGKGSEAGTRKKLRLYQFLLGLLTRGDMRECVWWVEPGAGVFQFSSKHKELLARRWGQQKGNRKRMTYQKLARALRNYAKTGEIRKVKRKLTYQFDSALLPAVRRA
# Sequence of CRX (O43186 whole entry): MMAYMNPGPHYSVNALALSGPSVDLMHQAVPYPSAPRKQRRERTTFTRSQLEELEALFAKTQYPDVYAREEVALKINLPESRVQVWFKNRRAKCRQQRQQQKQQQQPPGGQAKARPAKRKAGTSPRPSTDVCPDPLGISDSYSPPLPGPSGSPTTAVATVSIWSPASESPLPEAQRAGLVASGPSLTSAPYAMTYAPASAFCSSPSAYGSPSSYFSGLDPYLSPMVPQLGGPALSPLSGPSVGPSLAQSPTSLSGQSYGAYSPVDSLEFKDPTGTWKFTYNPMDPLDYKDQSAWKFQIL
# Sequence of ELF4 (Q99607 whole entry): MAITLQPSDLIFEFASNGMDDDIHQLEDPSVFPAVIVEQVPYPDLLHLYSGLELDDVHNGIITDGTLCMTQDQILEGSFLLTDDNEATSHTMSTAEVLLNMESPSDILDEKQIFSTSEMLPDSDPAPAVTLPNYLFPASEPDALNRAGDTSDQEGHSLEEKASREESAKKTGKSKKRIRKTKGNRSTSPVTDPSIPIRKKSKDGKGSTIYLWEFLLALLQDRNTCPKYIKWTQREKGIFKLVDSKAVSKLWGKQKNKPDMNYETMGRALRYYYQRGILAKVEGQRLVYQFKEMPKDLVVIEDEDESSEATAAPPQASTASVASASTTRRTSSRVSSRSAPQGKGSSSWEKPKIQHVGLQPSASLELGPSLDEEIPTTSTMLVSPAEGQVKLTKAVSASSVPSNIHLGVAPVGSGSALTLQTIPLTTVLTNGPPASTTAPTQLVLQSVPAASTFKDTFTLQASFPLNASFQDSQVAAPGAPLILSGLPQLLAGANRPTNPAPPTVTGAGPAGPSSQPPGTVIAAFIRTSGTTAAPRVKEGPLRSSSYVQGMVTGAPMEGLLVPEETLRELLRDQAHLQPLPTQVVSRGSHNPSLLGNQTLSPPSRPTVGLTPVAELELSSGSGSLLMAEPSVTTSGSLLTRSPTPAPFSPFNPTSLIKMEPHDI
# Sequence of ELF1 (P32519 whole entry): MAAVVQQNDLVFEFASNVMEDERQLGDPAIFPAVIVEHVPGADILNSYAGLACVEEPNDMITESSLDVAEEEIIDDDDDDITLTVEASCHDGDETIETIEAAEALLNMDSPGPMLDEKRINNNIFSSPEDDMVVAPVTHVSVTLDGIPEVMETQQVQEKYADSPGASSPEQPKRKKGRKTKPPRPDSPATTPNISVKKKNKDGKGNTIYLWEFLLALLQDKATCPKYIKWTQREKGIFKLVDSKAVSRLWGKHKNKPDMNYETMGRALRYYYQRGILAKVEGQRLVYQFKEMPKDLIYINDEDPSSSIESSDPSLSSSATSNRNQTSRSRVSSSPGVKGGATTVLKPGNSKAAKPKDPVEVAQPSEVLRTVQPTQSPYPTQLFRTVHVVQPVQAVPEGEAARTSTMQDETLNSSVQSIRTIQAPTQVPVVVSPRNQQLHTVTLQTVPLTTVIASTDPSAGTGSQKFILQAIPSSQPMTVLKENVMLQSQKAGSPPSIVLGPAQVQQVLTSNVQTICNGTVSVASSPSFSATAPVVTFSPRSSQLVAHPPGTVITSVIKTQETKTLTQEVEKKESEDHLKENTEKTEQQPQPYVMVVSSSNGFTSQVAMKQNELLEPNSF
sequence,measurement,setting,value
GCTCAC,binding signal,FLI1,"1.37 fold enrichment (6-mer frequency, TF over GST control)"
same,binding signal,ELK1,"1.51 fold enrichment (6-mer frequency, TF over GST control)"
same,binding signal,GABPA,"1.65 fold enrichment (6-mer frequency, TF over GST control)"
same,binding signal,ERG,"1.51 fold enrichment (6-mer frequency, TF over GST control)"
same,binding signal,ELF1,"1.49 fold enrichment (6-mer frequency, TF over GST control)"
same,binding signal,EHF,"1.51 fold enrichment (6-mer frequency, TF over GST control)"
same,binding signal,SPI1,"1.41 fold enrichment (6-mer frequency, TF over GST control)"
same,binding signal,SPIB,"1.44 fold enrichment (6-mer frequency, TF over GST control)"
same,binding signal,ELK3,"1.32 fold enrichment (6-mer frequency, TF over GST control)"
same,binding signal,FEV,"1.54 fold enrichment (6-mer frequency, TF over GST control)"
same,binding signal,ETV5,"1.47 fold enrichment (6-mer frequency, TF over GST control)"
same,binding signal,HSF1,"1.22 fold enrichment (6-mer frequency, TF over GST control)"
same,binding signal,SPIC,"1.32 fold enrichment (6-mer frequency, TF over GST control)"
same,binding signal,ELF4,"1.53 fold enrichment (6-mer frequency, TF over GST control)"
same,binding signal,ELK4,"1.53 fold enrichment (6-mer frequency, TF over GST control)"
same,binding signal,ETV2,"1.63 fold enrichment (6-mer frequency, TF over GST control)"
same,binding signal,ELF3,"1.49 fold enrichment (6-mer frequency, TF over GST control)"
same,binding signal,CRX,"1.37 fold enrichment (6-mer frequency, TF over GST control)"
same,binding signal,ETV1,"1.37 fold enrichment (6-mer frequency, TF over GST control)"
